Reference: PubChem BioAssay (NCATS)
Records with an inconclusive call do not appear. Activity calls are given as the source filed them. Calls follow the shape of the dose curve; as a rule, active = well fitted curve in the direction sought with a large enough effect; inconclusive = small, poorly fitted or top-dose-only effect, or another doubt; inactive = no such curve, though single readings can be large; an effect the other way counts as inactive or inconclusive.

Key:
CRL-7250 = normal cell line; experiment: Cytotoxic Profiling of Annotated Libraries Using Quantitative High-Throughput Screening (AID 1296008); settings: Five cell lines viability, CellTiter-Glo ATP luminescence, 48-72 h; max response: stronger effect = lower value; also: nearly all actives have a fitted effect of over 60% in size; as to max response: % is scaled to controls: 0 for no effect and ±100 for the full control effect
How it was run: (§1)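 Compounds were pin-transferred onto cells and incubated 48 or 72 hr at 37 degree Celsius, 95% humidity. CellTiter-Glo was added, plates sat 10 min at room temperature, then ATP-coupled luminescence was imaged as the viability read-out.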

HEK293 = experiment: as above; settings: Five cell lines viability, CellTiter-Glo ATP luminescence, 48-72 h; max response: stronger effect = lower value
How it was run: as §1

HaCat = experiment: as above; settings: Five cell lines viability, CellTiter-Glo ATP luminescence, 48-72 h; max response: stronger effect = lower value
How it was run: as §1

KB-3-1 = experiment: as above; settings: Five cell lines viability, CellTiter-Glo ATP luminescence, 48-72 h; max response: stronger effect = lower value
How it was run: as §1

NIH3T3 = experiment: as above; settings: Five cell lines viability, CellTiter-Glo ATP luminescence, 48-72 h; max response: stronger effect = lower value
How it was run: as §1

HEK293T = experiment: qHTS assay to identify novel small-molecules to repurpose for Merkel cell carcinoma treatment (AID 1296009); settings: MCC and control cell lines, CellTiter-Glo viability, 72 h; series mostly up to 44.8 µM; also: nearly all actives have a fitted effect of over 60% in size
How it was run: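 Viability readout: ATP luminescence (CellTiter-Glo) after 72 hr drug exposure at 37 degree celsius. Dose-response format was 8 points for NPC and 11 points for MIPE; data normalized to in-plate controls.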

C33A = experiment: Primary qHTS to identify gynecologic anti-cancer compounds using libraries of approved drugs and bioactive compounds (AID 1345084); settings: Gynecologic cancer cell panel viability, ATPlite luminescence, 48 h; series mostly up to 57.5 µM; also: % is scaled to controls: 0 for no effect and ±100 for the full control effect; nearly all actives have a fitted effect of over 55% in size
How it was run: (§2)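 ATP-based viability (ATPlite), 1,000 cells/well, 16 h pre-incubation, 48 h compound at 37 C, 5% CO2, 15 min RT before read.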

CAOV3 = experiment: as above; settings: Gynecologic cancer cell panel viability, ATPlite luminescence, 48 h; series mostly up to 57.5 µM
How it was run: as §2

CASKI = experiment: as above; settings: Gynecologic cancer cell panel viability, ATPlite luminescence, 48 h; series mostly up to 57.5 µM
How it was run: as §2

Es-2 = experiment: as above; settings: Gynecologic cancer cell panel viability, ATPlite luminescence, 48 h; series mostly up to 57.5 µM
How it was run: as §2

HeLa = experiment: as above; settings: Gynecologic cancer cell panel viability, ATPlite luminescence, 48 h; series mostly up to 57.5 µM
How it was run: as §2

CC1=CC(=O)OC(C)(CC(C)(O)C(=O)O)C1 (stereo not drawn)
inactive: max response (CRL-7250) -4.45% | outcome (HEK293) | max response (HaCat) -5.61% | max response (KB-3-1) 6.61% | max response (NIH3T3) 0.862% | Potency (HEK293T) | Potency (C33A) | Potency (CAOV3) | Potency (CASKI) | Potency (Es-2) | Potency (HeLa)

CC12CCC3c4ccc(O)cc4CCC3C1CCC2OC1OC(C(=O)O)C(O)C(O)C1O (stereo not drawn)
inactive: outcome (CRL-7250) | outcome (HEK293) | max response (HaCat) 2.12% | outcome (KB-3-1) | max response (NIH3T3) 1.3% | Potency (HEK293T) | Potency (C33A) | Potency (CAOV3) | Potency (CASKI) | Potency (Es-2) | Potency (HeLa)

C[C@@H]1O[C@@H](O[C@H]2[C@H](O[C@H]3CC[C@@]4(C)C(CC[C@]5(C)C4CC=C4[C@@H]6CC(C)(C)CC[C@]6(C(=O)O)CC[C@]45C)[C@]3(C)CO)OC[C@H](O)[C@@H]2O)[C@H](O)[C@H](O[C@@H]2OC[C@@H](O)[C@H](O)[C@H]2O)[C@H]1O (stereo partly drawn)
inactive: max response (CRL-7250) 0.8% | outcome (HEK293) | max response (HaCat) 3.75% | outcome (KB-3-1) | max response (NIH3T3) -3.35% | outcome (HEK293T) inactive [at 9.27 µM] | activity change, negative = cytotoxicity (C33A) -12% [at 11.6 µM] | activity change, negative = cytotoxicity (CAOV3) -8% [at 11.6 µM] | activity change, negative = cytotoxicity (CASKI) -1.75% [at 11.6 µM] | activity change, negative = cytotoxicity (Es-2) -1.5% [at 11.6 µM] | activity change, negative = cytotoxicity (HeLa) 14.3% [at 11.6 µM]

COc1cc(/C=C/C(=O)O[C@H]2[C@H](OC(=O)/C=C/c3cc(OC)c(O)c(OC)c3)O[C@H](CO[C@@H]3O[C@H](CO)[C@@H](O)[C@H](O)[C@H]3O)[C@@H](O)[C@@H]2O)ccc1O
inactive: outcome (CRL-7250) | outcome (HEK293) | max response (HaCat) -26% | max response (KB-3-1) 7.55% | max response (NIH3T3) -14.9% | Potency (HEK293T) | Potency (C33A) | Potency (CAOV3) | Potency (CASKI) | Potency (Es-2) | Potency (HeLa)

C[C@@H]1O[C@@H](O[C@H]2[C@H](O[C@H]3CO[C@@H](O[C@H]4CC[C@@]5(C)C(CC[C@]6(C)C5CC[C@]57OC[C@@]8(CC[C@](C)(CO)CC85)[C@H](O)C[C@]76C)C4(C)C)[C@H](O[C@@H]4O[C@H](CO)[C@@H](O)[C@H](O)[C@H]4O)[C@H]3O)O[C@H](CO)[C@@H](O)[C@@H]2O)[C@H](O)[C@H](O)[C@H]1O (stereo partly drawn)
inactive: max response (CRL-7250) -17.3% | outcome (HEK293) | max response (HaCat) -3.02% | max response (KB-3-1) 5.69% | max response (NIH3T3) 2.44% | outcome (HEK293T) inactive [at 9.27 µM] | activity change, negative = cytotoxicity (C33A) -5.68% [at 11.6 µM] | activity change, negative = cytotoxicity (CAOV3) -8.26% [at 11.6 µM] | activity change, negative = cytotoxicity (CASKI) -2.01% [at 11.6 µM] | activity change, negative = cytotoxicity (Es-2) -8.3% [at 11.6 µM] | activity change, negative = cytotoxicity (HeLa) 0% [at 11.6 µM]

COc1ccc(C)c2sc(NC(=O)c3ccncc3)nc12
inactive: outcome (CRL-7250) | outcome (HEK293) | max response (HaCat) 4.45% | outcome (KB-3-1) | max response (NIH3T3) 2.46% | Potency (HEK293T) | Potency (C33A) | Potency (CAOV3) | Potency (CASKI) | Potency (Es-2) | Potency (HeLa)

C=CC1(C)CC(OC(=O)C(=C)C(O)COC(C)=O)C(C(=C)C(=O)OC)C(O)C1C(=C)CO (stereo not drawn)
inactive: outcome (CRL-7250) | outcome (HEK293) | max response (HaCat) -1.47% | max response (KB-3-1) 1.8% | max response (NIH3T3) 0.638% | Potency (HEK293T) | Potency (C33A) | Potency (CAOV3) | Potency (CASKI) | Potency (Es-2) | Potency (HeLa)

OC[C@H]1O[C@@H](Oc2cc(O)cc(-c3cc4ccc(O)cc4o3)c2)[C@H](O)[C@@H](O)[C@@H]1O
inactive: max response (CRL-7250) 0.0775% | outcome (HEK293) | max response (HaCat) -4.29% | max response (KB-3-1) 4.55% | max response (NIH3T3) 4.16% | Potency (HEK293T) | Potency (C33A) | Potency (CAOV3) | Potency (CASKI) | Potency (Es-2) | Potency (HeLa)

c1nc(NC2CCCCCC2)c2cc(CNC[C@H]3CCCO3)sc2n1
inactive: outcome (CRL-7250) | outcome (HEK293) | max response (HaCat) -3.62% | max response (KB-3-1) -9.77% | max response (NIH3T3) 3.78% | Potency (HEK293T) | Potency (C33A) | Potency (CAOV3) | Potency (CASKI) | Potency (Es-2) | Potency (HeLa)

CC(=O)c1c(C)cc(O[C@@H]2O[C@H](CO)[C@@H](O)[C@H](O)[C@H]2O)cc1O
inactive: outcome (CRL-7250) | outcome (HEK293) | max response (HaCat) 3.2% | max response (KB-3-1) -6.9% | max response (NIH3T3) 0.376% | Potency (HEK293T) | Potency (C33A) | Potency (CAOV3) | Potency (CASKI) | Potency (Es-2) | Potency (HeLa)

O=C(/C=C/c1ccc(O)cc1)O[C@H]1[C@@H]2C=CO[C@@H](O[C@@H]3O[C@H](CO)[C@@H](O)[C@H](O)[C@H]3O)[C@@H]2[C@@]2(CO)O[C@@H]12
inactive: max response (CRL-7250) -3.08% | outcome (HEK293) | max response (HaCat) 1.73% | outcome (KB-3-1) | max response (NIH3T3) 0.736% | Potency (HEK293T) | Potency (C33A) | Potency (CAOV3) | Potency (CASKI) | Potency (Es-2) | Potency (HeLa)

Cn1c(=O)cc(N2CCCC(N)C2)n(Cc2ccccc2C#N)c1=O (stereo not drawn)
inactive: max response (CRL-7250) -7.54% | outcome (HEK293) | max response (HaCat) 0.732% | max response (KB-3-1) 8.99% | outcome (NIH3T3) | Potency (HEK293T) | Potency (C33A) | Potency (CAOV3) | Potency (CASKI) | Potency (Es-2) | Potency (HeLa)

C=C(C)[C@@H](C)[C@H]1O[C@]23C[C@]4(CO2)C(CCC2[C@@]5(C)CC[C@H](O[C@@H]6OC[C@H](O)[C@H](O[C@@H]7O[C@H](CO)[C@@H](O)[C@H](O)[C@H]7O)[C@H]6O[C@@H]6O[C@@H](CO)[C@H](O)[C@H]6O)C(C)(C)C5CC[C@]24C)C3[C@@](C)(O)[C@@H]1OC(C)=O (stereo partly drawn)
inactive: outcome (CRL-7250) | outcome (HEK293) | max response (HaCat) -4.68% | max response (KB-3-1) -3.84% | outcome (NIH3T3) | outcome (HEK293T) inactive [at 9.27 µM] | activity change, negative = cytotoxicity (C33A) 0.663% [at 11.6 µM] | activity change, negative = cytotoxicity (CAOV3) 12.4% [at 11.6 µM] | activity change, negative = cytotoxicity (CASKI) -5.16% [at 11.6 µM] | activity change, negative = cytotoxicity (Es-2) 4.13% [at 11.6 µM] | activity change, negative = cytotoxicity (HeLa) -18.1% [at 11.6 µM]
